Here are results for 22 compounds from PubChem BioAssay AID720517 (National Center for Advancing Translational Sciences (NCATS), 2013).

Results filed as inconclusive are left out. Where a call stands in place of a potency, no number is given. Activity calls are given as the source filed them. Calls follow the shape of the dose curve; as a rule, active = well fitted activation curve with a large enough effect; inconclusive = small, poorly fitted or top-dose-only effect; inactive = flat fitted curve, though single readings scatter.

This experiment is described as follows: qHTS for Inhibitors of Cell Surface uPA Generation: FP59 Counterscreen for Cherry-picked Compounds. Conditions: FP59 anthrax toxin cytotoxicity counterscreen, cells; series mostly up to 115 µM. (In general: Quantitative high-throughput screening tests each substance at several concentrations.)
Regarding `COc1ccc(N2CCN(C3CCN(S(=O)(=O)c4ccc(F)cc4)CC3)CC2)cc1`, the Potency entry is “inactive”. Consider `CC(C)C[C@H]1CN([C@@H](CC(C)C)CN2CCCC2CN2C(=S)NC[C@@H]2Cc2ccc(O)cc2)C(=S)N1CC1CCCCC1` (some centres not stated), for which the Potency entry was “inactive”. As for `O=C(COC(=O)c1cc([N+](=O)[O-])ccc1NCCO)NCc1cccs1`, the Potency result is “inactive”. The value for `CC1CCCC(NC(=O)CNC(=S)N(Cc2ccccc2)Cc2cccs2)C1C` (configuration not stated) was “inactive”. The value for `CC(C)OC(=O)c1ccc(N2CCN(c3ccccc3F)CC2)nc1` was “inactive”. The value for `COc1ccc(CCNC(=O)Cn2c(=O)n(-c3cc(F)ccc3F)c(=O)c3sccc32)cc1OC` was “inactive”.

In the case of `Cc1cc(=O)n2nc(N3CCCC(C(=O)NCc4ccc(Cl)cc4)C3)sc2n1` (configuration not stated), the Potency result was “inactive”. The value for `CC(=O)c1ccc(N=C2SCCCN2C(=O)C2CCCCC2)cc1` was “inactive”; that for `COc1ccc2nc3c(cc2c1)c(NC(=O)C1CCCO1)nn3CC(C)C` (configuration not stated) was “inactive”. `CC(=O)NCCc1cnc[nH]1`: the Potency entry is “inactive”. The value for `Cc1noc(C)c1COc1ccc(C(=O)O)cc1` was “inactive”.

Turning to `CC(C)c1ccc(NC(=O)COc2ccc(S(=O)(=O)N3CCOCC3)cc2)cc1`, the Potency result is “inactive”. The value for `COc1ccc(C2C(C(=O)c3ccc(C)o3)=C(O)C(=O)N2CC2CCCO2)cc1OC` (configuration not stated) was “inactive”; that for `COc1ccccc1N1CCN(C(=O)CCC(=O)N2CCN(c3ccc(F)cc3)CC2)CC1` was “inactive”. For the compound `Cc1ccc(NC(=O)CS(=O)Cc2nc(-c3ccc(C)cc3)oc2C)cc1` (configuration not stated), the Potency entry was “inactive”. The value for `C=C(C)C(=O)O[C@H]1C/C(C)=C\C(=O)/C=C(\C)[C@H](O)[C@@H]2OC(=O)C(=C)[C@@H]21` was “inactive”; that for `NC(=O)c1cc2ccncc2c2ccccc12` was “inactive”; that for `CCN(CC(=O)Nc1c(F)cccc1F)C(=O)c1ccc(-c2ccc(C(C)=O)cc2)o1` was “inactive”. `O=C1CCCC/C1=C\Nc1ccc(S(=O)(=O)Nc2cnc3ccccc3n2)cc1`: the Potency entry is “inactive”.

As to `COc1ccc(NC(=O)CN2C(=O)CSc3ncccc32)cc1`, the Potency result is “inactive”. The value for `Cc1ccc(NC(=O)CSc2nncn2N)cc1C` was “inactive”; that for `O=C(Nn1cnnc1)c1ccc(Cl)c(Cl)c1` was “inactive”.
